A number with no mark means an inactive call. Activity calls are given as the source filed them.

A short description of one assay: CREB reporter modulators without forskolin, primary screen, cell-based, PC12, CRE-LacZ reporter, unstimulated (AID 1145). As to conditions: no forskolin, luminescence, 4.5 h, higher = more signal, called active from +8 up or from −8 down.
Take `CC(C)C(=C=CC[C@@H](O)c1ccccc1OCCO)C[C@@H](O)c1ccccn1`: the z-score was 1.19.

With `O=C1O[C@H](c2ccccc2)[C@H](c2ccccc2)N2[C@H]1[C@@H](C(=O)NC[C@H](O)c1ccccc1)[C@]1(C(=O)Nc3ccc(C#CCCO)cc31)[C@H]2c1ccc(O)cc1`, the z-score was -0.329.

With `COCCOC(=O)N1C(=O)[C@@]2(c3cc(C#CCNC(N)=O)ccc31)[C@H](c1ccccc1OCCO)N1[C@H](c3ccccc3)[C@H](c3ccccc3)OC(=O)[C@H]1[C@@H]2C(N)=O`, the z-score was 0.802.

For `O=C1C2C=CC(C(O)c3cccs3)N(Nc3ccccc3F)C2C(=O)N1c1ccccc1` (centres undefined), the z-score is -0.714.

`COCCOC(=O)N1C(=O)[C@@]2(c3cc(C#Cc4ccc(OC)cc4)ccc31)[C@H](C(=O)N1CCN(c3ncccn3)CC1)[C@H]1C(=O)O[C@H](c3ccccc3)[C@H](c3ccccc3)N1[C@@H]2c1ccc(O)cc1`: the z-score is -0.191.

Turning to `COC(=O)c1ccc(C23CC2(C(NP(=O)(c2ccccc2)c2ccccc2)c2ccccc2)C3)cc1` (centres undefined), the z-score was -1.14.

Turning to `CS(=O)(=O)CCOC(=O)C1=CC(CCCO)=CC(c2cccs2)N(Cc2cc3c(cc2Br)OCO3)C=C1C(=O)OCCS(C)(=O)=O` (centres undefined), the z-score was -0.583.

On to `CC(C)c1ccc(NN2C(C(O)c3ccc(N(C)C)cc3)C=CC3C(=O)N(c4ccccc4)C(=O)C32)cc1` (centres undefined), for which the z-score is -0.133.

Regarding `COCCOC(=O)N1C(=O)[C@@]2(c3cc(C#CCC(C(=O)OC)C(=O)OC)ccc31)[C@H](c1ccc(O)cc1)N1[C@H](c3ccccc3)[C@H](c3ccccc3)OC(=O)[C@H]1[C@@H]2C(N)=O`, the z-score is -0.329.

Consider `COc1ccc([Si](C)(C)[C@@H]2[C@@H](CCn3cc([C@H](O)c4ccccc4)nn3)O[C@]3(C(=O)N(Cc4ccc(N5C(=O)c6cccc7cccc5c67)cc4)c4ccccc43)[C@H]2C)cc1`, for which the z-score is 1.22.

Regarding `CCOC(=O)C1=CC[C@@H](c2ccccc2)N(S(=O)(=O)c2ccc(C)cc2)[C@H]1C(=O)OCC`, the z-score was -0.415.

Consider `CCCCCN1CC=CC23O[C@@H]4/C=C\CCCOC(=O)C4[C@H]2C(=O)N(CCCCCCO)[C@@H]3C1=O` (some centres undefined), for which the z-score is -1.44.

Turning to `COCCOC(=O)N1C(=O)[C@@]2(c3ccccc31)[C@H](C(=O)NC[C@H](O)c1ccccc1)[C@H]1C(=O)O[C@H](c3ccccc3)[C@H](c3ccccc3)N1[C@@H]2c1ccc(OCCO)cc1`, the z-score was -1.83.

Consider `CC(=O)Nc1cc(Br)ccc1C(=O)O`, for which the z-score was -0.141.

Turning to `CN(C)C(=O)[C@@]1(CCC(=O)OC(C)(C)C)N=C(c2ccc(OCCCO)cc2)O[C@H]1c1ccccc1`, the z-score was 0.195.

For `C=CCOC(=O)[C@@H]1[C@H]2C(=O)O[C@H](c3ccccc3)[C@H](c3ccccc3)N2[C@H](c2ccc(OCCOC(=O)[C@@H]3C[C@@H]4C(=O)N[C@@H](Cc5ccccc5)C(=O)N4[C@@H]3c3cccc(OCCO)c3)cc2)[C@@]12C(=O)Nc1ccc(I)cc12`, the z-score was -1.08.

Regarding `COc1cc2c(cc1O)C(C)N(Cc1cccc(OC(F)(F)F)c1)CC2` (centres undefined), the z-score was 0.506.

With `CC(C)CNC(=O)[C@@]1(c2ccc([N+](=O)[O-])cc2)CC(=O)N(CC23CC4CC(CC(C4)C2)C3)[C@@H]1c1ccc(CO)cc1`, the z-score is -0.0888.

Turning to `COc1ccc([Si](C)(C)[C@@H]2[C@@H](CC(=O)N(CCO)Cc3ccccc3)O[C@]3(C(=O)N(C)c4ccccc43)[C@H]2C)cc1`, the z-score is 11.9 (active).

In the case of `CC(C)N1C(=O)C[C@@](C(=O)NCc2ccccc2)(c2ccc([N+](=O)[O-])cc2)[C@H]1c1ccc(CO)cc1`, the z-score was 1.03.

For the compound `O=C1C2C=CC(C(O)c3ccc(B(O)O)cc3)N(Nc3ccccc3)C2C(=O)N1c1ccccc1` (centres undefined), the z-score is 0.24.

`O=C(CCN1CCOCC1)c1cccc(O)c1`: the z-score is 0.182.

`C=CC[C@]1(C(=O)N2CCOCC2)N=C(c2ccc(OCCCO)cc2)O[C@H]1c1ccccc1`: the z-score was 1.34.

`C=CC(=C)C1=CCO[C@@H]1[C@H]1CCCN1S(=O)(=O)c1ccccc1[N+](=O)[O-]`: the z-score was 0.124.

Turning to `COc1ccc(C#Cc2ccc3c(c2)[C@]2(C(=O)N3)[C@H](c3ccc(O)cc3)N3[C@H](c4ccccc4)[C@H](c4ccccc4)OC(=O)[C@H]3[C@@H]2C(=O)NC[C@H](O)c2ccccc2)cc1`, the z-score was -0.0246.

Turning to `CN1C=C(C(=O)OCCS(C)(=O)=O)C(C(=O)OCCS(C)(=O)=O)=CC(CCCO)=CC1C1CC1` (centres undefined), the z-score is -0.844.

Consider `C=CC[C@@]1(C(=O)NCC(O)CO)N=C(c2ccc(OCCCO)cc2)O[C@@H]1c1ccccc1N=[N+]=[N-]` (some centres undefined), for which the z-score is 0.573.

A further assay can be described thus: CREB reporter modulators under forskolin, primary screen, cell-based, PC12, CRE-LacZ reporter, forskolin-stimulated (AID 1146).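 Further: PC12 cells with 6xCRE LacZ reporter stimulated by forskolin 10 µM; beta-galactosidase reporter signal reflecting CREB driven transcription.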 Particulars: luminescence, 4.5 h, higher = more signal, called active from +8 up or from −8 down.
With `C=CCC(OC(C)=O)[C@@H]1[C@@H](N(Cc2cc3ccccc3o2)C(=O)c2ccc(C)cc2)c2cc(OCCCO)ccc2N1C(=O)c1ccc2ccccc2c1` (some centres undefined), the z-score was 0.697.

For the compound `COc1c(C)cc(-c2cc3c(c(-c4ccc(Oc5ccccc5)cc4)n2)[Si](C(C)C)(C(C)C)OC3)cc1C`, the z-score is 0.151.

Regarding `COc1ccc([Si](C)(C)[C@@H]2[C@@H](CC(=O)N3CCC[C@H]3CO)O[C@]3(C(=O)N(C)c4c(Br)cc(C)cc43)[C@H]2C)cc1`, the z-score is 0.157.

Take `CCC(CC)C(O)C1C=CC2C(=O)N(c3ccccc3)C(=O)C2N1Nc1ccc(C#N)cc1` (centres undefined): the z-score is 0.435.

Turning to `C=CCC(OC(C)=O)[C@@H]1[C@@H](N(Cc2ccc(-c3ccccc3)cc2)C(=O)Cc2ccc(F)cc2)c2cc(OCCCO)ccc2N1C(=O)c1ccc2ccccc2n1` (some centres undefined), the z-score was -0.116.

Take `C=C[C@@H](COC(C)=O)N(Cc1ccccc1[N+](=O)[O-])S(=O)(=O)c1ccc(Br)cc1`: the z-score is -1.41.

`COCCOC(=O)N1C(=O)[C@@]2(c3cc(C#CC4=CCCCC4)ccc31)[C@H](C(=O)NC[C@H](O)c1ccccc1)[C@H]1C(=O)O[C@H](c3ccccc3)[C@H](c3ccccc3)N1[C@@H]2c1ccc(O)cc1`: the z-score was -1.04.

Turning to `[N-]=[N+]=Nc1ccccc1[C@@H]1OC(c2ccc(OCCCO)cc2)=N[C@]1(CCS(=O)(=O)c1ccccc1)C(=O)N1CCOCC1`, the z-score was -1.49.

As for `Cc1ccc(S[C@]2(C(=O)NCC(C)C)CC(=O)N(Cc3ccccc3Cl)[C@@H]2c2ccc(CO)cc2)cc1`, the z-score is -0.227.

Turning to `CC(C)C(=C=CC[C@@H](O)c1ccccc1OCCO)C[C@@H](O)c1ccccn1`, the z-score is -0.3.

Regarding `O=C1O[C@H](c2ccccc2)[C@H](c2ccccc2)N2[C@H]1[C@@H](C(=O)NC[C@H](O)c1ccccc1)[C@]1(C(=O)Nc3ccc(C#CCCO)cc31)[C@H]2c1ccc(O)cc1`, the z-score is 0.0393.

Take `COCCOC(=O)N1C(=O)[C@@]2(c3cc(C#CCNC(N)=O)ccc31)[C@H](c1ccccc1OCCO)N1[C@H](c3ccccc3)[C@H](c3ccccc3)OC(=O)[C@H]1[C@@H]2C(N)=O`: the z-score was 5.24.

Regarding `O=C1C2C=CC(C(O)c3cccs3)N(Nc3ccccc3F)C2C(=O)N1c1ccccc1` (centres undefined), the z-score was -0.198.

For `COCCOC(=O)N1C(=O)[C@@]2(c3cc(C#Cc4ccc(OC)cc4)ccc31)[C@H](C(=O)N1CCN(c3ncccn3)CC1)[C@H]1C(=O)O[C@H](c3ccccc3)[C@H](c3ccccc3)N1[C@@H]2c1ccc(O)cc1`, the z-score is 0.0921.

With `COC(=O)c1ccc(C23CC2(C(NP(=O)(c2ccccc2)c2ccccc2)c2ccccc2)C3)cc1` (centres undefined), the z-score is -0.0812.

Take `CS(=O)(=O)CCOC(=O)C1=CC(CCCO)=CC(c2cccs2)N(Cc2cc3c(cc2Br)OCO3)C=C1C(=O)OCCS(C)(=O)=O` (centres undefined): the z-score was 0.72.

On to `CC(C)c1ccc(NN2C(C(O)c3ccc(N(C)C)cc3)C=CC3C(=O)N(c4ccccc4)C(=O)C32)cc1` (centres undefined), for which the z-score is 0.856.

For `COCCOC(=O)N1C(=O)[C@@]2(c3cc(C#CCC(C(=O)OC)C(=O)OC)ccc31)[C@H](c1ccc(O)cc1)N1[C@H](c3ccccc3)[C@H](c3ccccc3)OC(=O)[C@H]1[C@@H]2C(N)=O`, the z-score is 0.305.

`COc1ccc([Si](C)(C)[C@@H]2[C@@H](CCn3cc([C@H](O)c4ccccc4)nn3)O[C@]3(C(=O)N(Cc4ccc(N5C(=O)c6cccc7cccc5c67)cc4)c4ccccc43)[C@H]2C)cc1`: the z-score is -1.68.

On to `CCOC(=O)C1=CC[C@@H](c2ccccc2)N(S(=O)(=O)c2ccc(C)cc2)[C@H]1C(=O)OCC`, for which the z-score was -0.76.

Turning to `CCCCCN1CC=CC23O[C@@H]4/C=C\CCCOC(=O)C4[C@H]2C(=O)N(CCCCCCO)[C@@H]3C1=O` (some centres undefined), the z-score is -0.43.

As for `COCCOC(=O)N1C(=O)[C@@]2(c3ccccc31)[C@H](C(=O)NC[C@H](O)c1ccccc1)[C@H]1C(=O)O[C@H](c3ccccc3)[C@H](c3ccccc3)N1[C@@H]2c1ccc(OCCO)cc1`, the z-score was -0.686.

Regarding `CC(=O)Nc1cc(Br)ccc1C(=O)O`, the z-score is 0.151.

Turning to `CN(C)C(=O)[C@@]1(CCC(=O)OC(C)(C)C)N=C(c2ccc(OCCCO)cc2)O[C@H]1c1ccccc1`, the z-score is -1.4.

Turning to `C=CCOC(=O)[C@@H]1[C@H]2C(=O)O[C@H](c3ccccc3)[C@H](c3ccccc3)N2[C@H](c2ccc(OCCOC(=O)[C@@H]3C[C@@H]4C(=O)N[C@@H](Cc5ccccc5)C(=O)N4[C@@H]3c3cccc(OCCO)c3)cc2)[C@@]12C(=O)Nc1ccc(I)cc12`, the z-score is 0.0071.

For the compound `COc1cc2c(cc1O)C(C)N(Cc1cccc(OC(F)(F)F)c1)CC2` (centres undefined), the z-score was 1.66.

Consider `CC(C)CNC(=O)[C@@]1(c2ccc([N+](=O)[O-])cc2)CC(=O)N(CC23CC4CC(CC(C4)C2)C3)[C@@H]1c1ccc(CO)cc1`, for which the z-score is -1.32.
